Results reported in the supplement of paper PMC7695840.
Structures can show the parent of a compound that is named as a salt.

How the values were obtained:
[1] = test system: Staphylococcus aureus MW2 delta-mecA (mecA-); experiment: normalized GFP fluorescence (growth of mecA- strain) (fraction of control range); higher = more growth of mecA- strain; settings: compound concentration: 150 uM; cefoxitin: subinhibitory; fluorescent label: GFP
Procedure, shortened: (§1)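 Two pre-induced S. aureus MW2 strains, one with the gene labeled by DsRed and one lacking it labeled by GFP, were mixed 1:1 in LB with a subinhibitory antibiotic dose set daily. The mix went at 5 µL/well onto 150 μM compound (1.5% DMSO) in 1536-well plates, single replicate, and grew unshaken 20 h at 37 °C, 90% humidity. DsRed (540/590) and GFP (485/520) values were scaled per plate between single-strain control medians, and plates with high untreated ratios or rows with DsRed/GFP >10 were left out.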

[2] = test system: Staphylococcus aureus MW2 (mecA+); experiment: normalized DsRed fluorescence (growth of mecA+ strain) (fraction of control range); higher = more growth of mecA+ strain; settings: compound concentration: 150 uM; cefoxitin: subinhibitory; fluorescent label: DsRed
Procedure, shortened: as §1

Compound	normalized GFP fluorescence [1]	normalized DsRed fluorescence [2]
CCC(=O)NCC[C@@H]1CCc2ccc3c(c21)CCO3	0.8	0.671
C=C(c1ccc(C(=O)O)cc1)c1cc2c(cc1C)C(C)(C)CCC2(C)C [Bexarotene]	0.666	0.742
CCCCCCOC(=O)NC(=N)c1ccc(NCc2nc3cc(C(=O)N(CCC(=O)OCC)c4ccccn4)ccc3n2C)cc1	0.00832	0.473
c1cc(CN2CCCNCCNCCCNCC2)ccc1CN1CCCNCCNCCCNCC1 [Plerixafor]	0.396	0.938
CCC(C)n1ncn(-c2ccc(N3CCN(c4ccc(OCC5COC(Cn6cncn6)(c6ccc(Cl)cc6Cl)O5)cc4)CC3)cc2)c1=O (stereo unspecified)	0.389	0.642
COc1ccc(CNc2nc(N3CCC[C@H]3CO)ncc2C(=O)NCc2ncccn2)cc1Cl [Avanafil]	0.53	0.718
CN(C(=O)C(Cl)Cl)c1ccc(OC(=O)c2ccco2)cc1	0.156	0.938
NC(=O)C1(N2CCCCC2)CCN(CCCC(=O)c2ccc(F)cc2)CC1	0.529	0.733
NCc1ccc(S(N)(=O)=O)cc1	0.22	0.71
CCCCC(=O)O[C@]1(C(=O)CO)CC[C@H]2[C@@H]3CCC4=CC(=O)CC[C@]4(C)[C@H]3[C@@H](O)C[C@@]21C	0.382	0.447
CC(=O)N[C@H]1[C@H]([C@H](O)[C@H](O)CO)OC(C(=O)O)=C[C@@H]1NC(=N)N [Zanamivir (Relenza)]	0.233	0.719
CCCCCCCN(CC)CCCC(O)c1ccc(NS(C)(=O)=O)cc1 (stereo unspecified) [Ibutilide fumarate]	0.723	0.737
CCCCOc1cc(C(=O)NCCN(CC)CC)c2ccccc2n1 [Dibucaine (Cinchocaine) HCl]	0.265	0.835
CCc1nn(CCCN2CCN(c3cccc(Cl)c3)CC2)c(=O)n1CCOc1ccccc1	0.108	0.736
N[C@@H](Cc1ccc(O)c(O)c1)C(=O)O	0.506	0.611
C#CCN[C@@H]1CCc2ccccc21	0.911	0.693
Cc1ncc(CO)c(CO)c1O	0.208	0.816
CCOc1cc2ncc(C#N)c(Nc3ccc(OCc4ccccn4)c(Cl)c3)c2cc1NC(=O)/C=C/CN(C)C [Neratinib (HKI-272)]	0.0386	0.921
Cc1ccc([C@@H]2O[C@H](CO)[C@@H](O)[C@H](O)[C@H]2O)cc1Cc1ccc(-c2ccc(F)cc2)s1 [Canagliflozin]	-0.0143	0.755

Compound	normalized GFP fluorescence [1]	normalized DsRed fluorescence [2]
CNC[C@H](O)[C@@H](O)[C@H](O)[C@H](O)CO [Meglumine]	0.21	0.823
NC(=O)N1c2ccccc2C=Cc2ccccc21	0.497	0.792
CC(C(=O)O)c1ccc(N2Cc3ccccc3C2=O)cc1 (stereo unspecified)	0.227	0.501
CCN(CCCCOC(=O)c1ccc(OC)c(OC)c1)C(C)Cc1ccc(OC)cc1 (stereo unspecified)	0.41	0.559
CN(C)C/C=C/C(=O)Nc1cc2c(Nc3ccc(F)c(Cl)c3)ncnc2cc1O[C@H]1CCOC1 [Afatinib (BIBW2992)]	-0.00507	1.68
C[C@H]1O[C@@H](O[C@H]2[C@@H](O)C[C@H](O[C@H]3[C@@H](O)C[C@H](O[C@H]4CC[C@@]5(C)[C@H](CC[C@@H]6[C@@H]5CC[C@]5(C)[C@@H](C7=CC(=O)OC7)CC[C@]65O)C4)O[C@@H]3C)O[C@@H]2C)C[C@H](O)[C@@H]1O	0.212	0.724
CCOC(=O)O[C@]1(C(=O)OCCl)CC[C@H]2[C@@H]3CCC4=CC(=O)C=C[C@]4(C)[C@H]3[C@@H](O)C[C@@]21C [Loteprednol etabonate]	0.281	0.603
Nc1ncnc2c1ncn2[C@@H]1O[C@H](CO)[C@@H](O)[C@@H]1O	0.428	0.346
CCCCOc1ccc(C(=O)CCN2CCCCC2)cc1	0.00391	0.36
CC(=O)[C@H]1CC[C@H]2[C@@H]3CCC4=CC(=O)CC[C@]4(C)[C@H]3CC[C@]12C	0.278	0.415
CNCCC(Oc1ccc(C(F)(F)F)cc1)c1ccccc1 (stereo unspecified)	-0.00367	1.27
CCCc1cc(=O)[nH]c(=S)[nH]1	0.668	0.582
O=C([O-])C(O)[C@H](O)[C@@H](O)[C@H](O)[C@H](O)CO.O=C([O-])C(O)[C@H](O)[C@@H](O)[C@H](O)[C@H](O)CO.[Ca+2] (stereo partly specified)	0.35	0.718
NC12CC3CC(CC(C3)C1)C2	0.453	0.794
CCC(=O)OCC(=O)[C@@]1(OC(=O)CC)[C@@H](C)C[C@H]2[C@@H]3CCC4=CC(=O)C=C[C@]4(C)[C@@]3(Cl)[C@@H](O)C[C@@]21C	0.322	0.958
O=C(NCCN1CCOCC1)c1ccc(Cl)cc1 [Moclobemide]	0.558	0.739
CC(C(=O)O)c1cccc(C(=O)c2ccccc2)c1 (stereo unspecified)	0.247	0.413
CC(C)OC(=O)C(C)(C)Oc1ccc(C(=O)c2ccc(Cl)cc2)cc1	0.203	0.698
O=C(NCC(O)CO)c1c(I)c(C(=O)NCC(O)CO)c(I)c(N(CCO)C(=O)CO)c1I (stereo unspecified)	0.368	1.04
